In PubChem BioAssay (NCI):
This is part of a sample that, as a whole, favours compounds with a hit. Of some 83,000 tested, about 20% had one in any assay.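 Single-dose data. Exposure time 48 hours. Values below 10 considered active.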 Unmarked numbers belong to inactive results. The source made the active and inactive calls.

Columns and labels:
Assay in all cases: NCI-60 one-dose screen, 48 h (100 = growth as untreated, 0 = no growth, -100 = all killed)
Details in all cases: 10 µM unless noted
T-47D breast = test system: T-47D breast
BT-549 breast = test system: BT-549 breast
MDA-MB-435 melanoma = test system: MDA-MB-435 melanoma
SW-620 colon = test system: SW-620 colon
MCF7 breast = test system: MCF7 breast
HCT-116 colon = test system: HCT-116 colon
HCC-2998 colon = test system: HCC-2998 colon
KM12 colon = test system: KM12 colon

SMILES | growth (T-47D breast) | growth (BT-549 breast) | growth (MDA-MB-435 melanoma) | growth (SW-620 colon) | growth (MCF7 breast) | growth (HCT-116 colon) | growth (HCC-2998 colon) | growth (KM12 colon)
CCOC(=O)C(=O)Nc1ccc2c(ccn2C(=O)c2cccc(F)c2)c1 | 99.1% | 88.8% | 100% | 98.7% | 89.6% | 102% | 103% | 98.2%
COc1cc2cc(Oc3ccc(NC(=O)c4cc(C(F)(F)F)cc(C(F)(F)F)c4)cc3)c(C)nc2cc1OCCN1CCOCC1 | 84.7% | 71.4% | 65.4% | 97.2% | 26.4% | 11.9% | 113% | 73.5%
Cc1ccc2c(n1)C(=O)C(Cl)=C(Nc1ccccc1C(=O)OC(C)(C)C)C2=O | -25.2% (active) | 38.6% | 84.7% | -28.3% (active) | -60.1% (active) | -84.6% (active) | 92.3% | 99.1%
COc1ccc(-c2cc(-c3ccc(N(C)C)cc3)n3c(n2)nc2ccccc23)cc1 | 2.27% (active) | 40.1% | 74.3% | 76.9% | 40.7% | 15.8% | 84.2% | 62.3%
N#Cc1c(-c2cccs2)cc(-c2cnccn2)nc1SCC(=O)N/N=C/c1ccncc1 | 101% | 113% | 104% | 112% | 92.5% | 101% | 109% | 100%
Cn1c2nc3ccccc3c-2cc2ccccc21 | 37.4% | 101% | 39.5% | 28.3% | 10.9% | 22.1% | 52.9% | 31.8%
N#Cc1nc(-c2ccc(Cl)cc2)oc1N1CCC(S(=O)(=O)N2CCOCC2)CC1 | 103% | 103% | 99% | 95.9% | 94.3% | 101% | 102% | 105%
O=C(CSc1nc2ccccc2c(=O)n1-c1ccccc1)N/N=C/c1ccc(Oc2ccc(Br)cc2)cc1 | 82.4% | 73.1% | 80.8% | 29.6% | 68.9% | 7.81% (active) | 87.1% | 76.3%
CC(C)C(/C=C/c1[nH]ncc1-c1cc(Cl)ccc1O)N1CCOCC1 (stereo not drawn) | 94.9% | 90% | 95.8% | 98.4% | 76.8% | 89.3% | 104% | 99.6%
COc1ccc(N2CCN(C3=C(Cl)C(=O)c4ncccc4C3=O)CC2)cc1 | -53.3% (active) | 111% | -59.9% (active) | -4.75% (active) | -27.6% (active) | -59.7% (active) | 107% | 95.7%
O=C(CCCCCCNC(=O)C(O)(O)C(F)(F)F)Nc1ncc(-c2ccc(Br)cc2)s1 | 3.85% (active) | -20.5% (active) | 6.58% (active) | -16.2% (active) | 6.6% (active) | -26.3% (active) | -54.6% (active) | -67% (active)
Cn1cc(-c2nc(N)nnc2-c2c[nH]c3ccc(Br)cc23)c2cc(F)ccc21 | 74.8% | 96.9% | 50.5% | 95.1% | 47.4% | 100% | 122% | 74.7%
CC[C@H](CC[C@@H](C)[C@H]1CC[C@H]2[C@@H]3CC(=O)C4=CC(=O)/C(=C/c5ccc([N+](=O)[O-])cc5)C[C@]4(C)[C@H]3CC[C@]12C)C(C)C | 89.1% | 109% | 94.4% | 110% | 84.8% | 86.5% | 105% | 100%
CC1CCN(CC(=O)Nn2c(COc3ccccc3)nc3ccccc3c2=O)CC1 | 67.8% | 97.9% | 5.85% (active) | 57.2% | 42.4% | 81.9% | 89.9% | 45%
CC(=O)/C(N=Nc1ccc2oc(=O)ccc2c1)=C(\C)O | 8.7% (active) | 33.2% | 33.2% | 17.6% | 25.8% | 12.1% | 35.7% | 19%
O=C(Nc1ccc(Cl)c(C(F)(F)F)c1)Nc1ccc2oc(=O)ccc2c1 | 8.73% (active) | 78.7% | 50.3% | 37.3% | 11.9% | 15.7% | 29.2% | 19.6%

SMILES | growth (T-47D breast) | growth (BT-549 breast) | growth (MDA-MB-435 melanoma) | growth (SW-620 colon) | growth (MCF7 breast) | growth (HCT-116 colon) | growth (HCC-2998 colon) | growth (KM12 colon)
CC(C)Sc1nc(-c2ccccc2)c(C#N)c(N2CCOCC2)n1 | 68.5% | 111% | 88% | 74.2% | 72.8% | 43.5% | 69.5% | 88.3%
Cc1ccc(N2CCN(C3=C(Cl)C(=O)c4ncccc4C3=O)CC2)cc1 | -56.1% (active) | 103% | -81.2% (active) | -79.7% (active) | -62% (active) | -78.1% (active) | 104% | 80%
NC1C2CCC1CN(c1cnc(C(=O)Nc3cc(F)cc4cccnc34)cn1)C2 (stereo not drawn) | 34.2% | 94.7% | 75.5% | 25% | 3.24% (active) | 15.8% | 79.3% | 77.1%
NNc1nnc2nc(Nc3ccccc3)nc(Nc3ccc(S(N)(=O)=O)cc3)n12 | 109% | 107% | 108% | 104% | 97.8% | 107% | 104% | 103%
COc1cccc2c1[C@H](OC)[C@]13O[C@@]1(C2=O)[C@H](O)[C@H](C)[C@@](O)(C(=O)[C@@H]1O[C@H]1C)[C@@H]3O | -11.8% (active) | -39.6% (active) | -72.7% (active) | -14.7% (active) | -21.3% (active) | -26.8% (active) | -79.3% (active) | -31.1% (active)
CCOC(=O)Nc1ccc2c(ccn2C(=O)c2cccc(F)c2)c1 | 45.2% | 26.1% | -45.4% (active) | 26.3% | 26% | 25.6% | 43.8% | 24.6%
COc1ccccc1/C=C1\Oc2ccc(O)c(O)c2C1=O | 86.3% | 89.5% | 93.4% | 105% | 88.2% | 83.7% | 96.8% | 99.7%
O=S(=O)(NCCCNc1nccc(-c2[nH]c(-c3ccccc3)nc2-c2ccc(F)c(O)c2)n1)c1ccccc1 | 90.1% | 112% | 51% | 133% | 94.9% | 77.9% | 126% | 98.8%
O=C(/C=C/c1cccc(C(F)(F)F)c1)Nc1cccc(C(F)(F)F)c1 | -6.89% (active) | 118% | 48.5% | 33.5% | 30.9% | 21% | 57.4% | 24.4%
O=C(Nc1cc(C(F)(F)F)cc(C(F)(F)F)c1)Nc1ccc2oc(=O)ccc2c1 | 4.8% (active) | 10% | 3.64% (active) | 19.4% | 3.81% (active) | 2.09% (active) | 11.2% | 9.67% (active)
O=C(/C=C/c1ccccc1Cl)Nc1ncc(Cc2cc(Cl)ccc2Cl)s1 | 29.9% | 32.5% | -26.6% (active) | 14.3% | 16.6% | 17.3% | 57.8% | 22.1%
COc1ccc([C@@H]2C(=O)N(c3cc(OC)c(OC)c(OC)c3)[C@H]2c2ccc(OC)c(O)c2)cc1 | 94.9% | -30.1% (active) | -15.4% (active) | 24.2% | 10.6% | 6.47% (active) | 17% | 10.7%
NCCNC(=O)c1cccc(COc2ccccc2NC(=O)c2cc(Cl)c(Cl)[nH]2)c1 | 89.2% | 105% | 101% | 111% | 77.7% | 86.1% | 106% | 101%
COC(=O)c1ccc(NC2=C(Cl)C(=O)C(C)=C(C)C2=O)cc1 | -25.9% (active) | 77.5% | 7.22% (active) | 35.5% | 35.9% | 32.4% | 71.1% | 6.69% (active)
CCOC(=O)c1ccccc1NC1=C(Cl)C(=O)c2nc(C)ccc2C1=O | 92.8% | 114% | 111% | 94.8% | 87.5% | 99.1% | 97.2% | 105%
